Sampled rows, rich in hits. Any-hit rate of the full collection: about 2.3%.
Giardia kill: Giardia lamblia killing; Giardia lamblia trophozoite viability; activity change, % at 7.66 µM, hits read low; 340,000 compounds, 0.15% hits; in the data active means activity change below about -80%; inconclusive means between about -30% and that limit;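 further: parasites exposed to compound for two days anaerobically before the ATP read; on the % scale 0 is the no-effect control and ±100 the full control effect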
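Trophozoites 100 cells/well + cpd; 48 hrs, 37 deg C, anaerobic. ATPLite 1-Step added, 15-30 min RT, luminescence read (ATP-based viability).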
ELG1 repair inh: blocks ELG1-dependent DNA repair in HEK293T cells | HEK293T ELG1-luciferase reporter, luminescence, 16 h; DNA damage induced by 5-fluorouridine | Potency, µM (titrated, usually from 46.1 µM), for the others: top-dose activity change, negative = inhibition, actives largely listed as inhibitors | 330,000 compounds, 2.3% hits | AID 504467; further: potency means the concentration at half of the fitted maximal effect; on the % scale 0 is the no-effect control and ±100 the full control effect; nearly all actives have a fitted effect of over 55% in size
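Cells (2,000 per well) received 5-fluorouridine plus test compound or DMSO and were incubated 16 hr at 37 °C, 5% CO2. Luciferase activity was read by luminescence 30 min after ONE-Glo addition; signal suppression marked inhibition of damage-induced ELG1 function.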
FUS suppressor: rescues growth of FUS-expressing yeast; 390,000 compounds, 0.24% hits; Potency, µM (titrated, usually from 76.6 µM), actives largely listed as activators; S. cerevisiae FUS-expressing, growth rescue, OD600, 24 h;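 further: potency means the concentration at half of the fitted maximal effect; plate controls were DMSO vehicle for no effect and reference control for full effect; nearly all actives have a fitted effect of over 55% in size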
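Absorbance at 600 nm, taken 24hr after compound addition, measured rescue of FUS-yeast growth at 30C. Induction used 2% galactose with seeding at OD 0.005. Controls: CP55940 from 92uM final, DMSO only.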
TRPV1 potentiator: enhances activation of the human vanilloid receptor TRPV1 | Q8NER1 | TRPV1-expressing cells, Fluo-8 calcium influx, capsaicin EC20 potentiation | potentiation, % at 8.33 µM | 320,000 compounds, 0.02% hits | AID 540277; in the data active means potentiation above about 80%; inconclusive means between about 30% and that limit; further: 0% is about no effect
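TRPV1-expressing cells were cultured overnight at 35.5C and loaded with Fluo-8 calcium dye for 40 to 90 min at room temperature. After a 10 s baseline, compound was added and calcium influx was read kinetically for 3 min (ex 480/em 520 nm).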
TRPV1 agonist: human TRPV1 agonism. 320,000 compounds, 0.19% hits. activation, % at 8.33 µM. TRPV1-expressing cells, Fluo-8 calcium influx, agonist mode. Q8NER1; in the data active means activation above about 80%; inconclusive means between about 30% and that limit; further: 0% is about no effect
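Cells expressing TRPV1 were dye-loaded with Fluo-8 and read kinetically: 10 s baseline, 3 min after compound (agonist portion), then 2 min after EC20 capsaicin (allosteric enhancer portion). Calcium-bound dye fluorescence at 480/520 nm.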
ELG1 FLuc counter: luciferase inhibition in cell-free luciferin readout for ELG1 hits | shares compounds with ELG1 repair inh | cell-free firefly luciferase luminescence counter-screen, ViewLux | Potency, µM (doses to about 46.1 µM), for the others: at the top dose activity change, negative = inhibition, usual class: inhibitors | 350 compounds, 3% hits | AID 624247; further: potency means the concentration at half of the fitted maximal effect; on the % scale 0 is the no-effect control and ±100 the full control effect
ELG1-Luc inh: human ELG1 repair inhibition, luciferase-tagged ELG1 confirmation; shares compounds with ELG1 repair inh; HEK293T ELG1-luciferase levels, luminescence; cells co-treated with 5-fluorouridine; Potency, µM (highest dose often 46.1 µM), inactives show at the highest dose activity change, negative = inhibition, usual class: inhibitors; 670 compounds, 68% hits; AID 624248; further: potency means the concentration at half of the fitted maximal effect; on the % scale 0 is the no-effect control and ±100 the full control effect; nearly all actives have a fitted effect of over 55% in size
Target sequence (Q96QE3 whole entry, looked up): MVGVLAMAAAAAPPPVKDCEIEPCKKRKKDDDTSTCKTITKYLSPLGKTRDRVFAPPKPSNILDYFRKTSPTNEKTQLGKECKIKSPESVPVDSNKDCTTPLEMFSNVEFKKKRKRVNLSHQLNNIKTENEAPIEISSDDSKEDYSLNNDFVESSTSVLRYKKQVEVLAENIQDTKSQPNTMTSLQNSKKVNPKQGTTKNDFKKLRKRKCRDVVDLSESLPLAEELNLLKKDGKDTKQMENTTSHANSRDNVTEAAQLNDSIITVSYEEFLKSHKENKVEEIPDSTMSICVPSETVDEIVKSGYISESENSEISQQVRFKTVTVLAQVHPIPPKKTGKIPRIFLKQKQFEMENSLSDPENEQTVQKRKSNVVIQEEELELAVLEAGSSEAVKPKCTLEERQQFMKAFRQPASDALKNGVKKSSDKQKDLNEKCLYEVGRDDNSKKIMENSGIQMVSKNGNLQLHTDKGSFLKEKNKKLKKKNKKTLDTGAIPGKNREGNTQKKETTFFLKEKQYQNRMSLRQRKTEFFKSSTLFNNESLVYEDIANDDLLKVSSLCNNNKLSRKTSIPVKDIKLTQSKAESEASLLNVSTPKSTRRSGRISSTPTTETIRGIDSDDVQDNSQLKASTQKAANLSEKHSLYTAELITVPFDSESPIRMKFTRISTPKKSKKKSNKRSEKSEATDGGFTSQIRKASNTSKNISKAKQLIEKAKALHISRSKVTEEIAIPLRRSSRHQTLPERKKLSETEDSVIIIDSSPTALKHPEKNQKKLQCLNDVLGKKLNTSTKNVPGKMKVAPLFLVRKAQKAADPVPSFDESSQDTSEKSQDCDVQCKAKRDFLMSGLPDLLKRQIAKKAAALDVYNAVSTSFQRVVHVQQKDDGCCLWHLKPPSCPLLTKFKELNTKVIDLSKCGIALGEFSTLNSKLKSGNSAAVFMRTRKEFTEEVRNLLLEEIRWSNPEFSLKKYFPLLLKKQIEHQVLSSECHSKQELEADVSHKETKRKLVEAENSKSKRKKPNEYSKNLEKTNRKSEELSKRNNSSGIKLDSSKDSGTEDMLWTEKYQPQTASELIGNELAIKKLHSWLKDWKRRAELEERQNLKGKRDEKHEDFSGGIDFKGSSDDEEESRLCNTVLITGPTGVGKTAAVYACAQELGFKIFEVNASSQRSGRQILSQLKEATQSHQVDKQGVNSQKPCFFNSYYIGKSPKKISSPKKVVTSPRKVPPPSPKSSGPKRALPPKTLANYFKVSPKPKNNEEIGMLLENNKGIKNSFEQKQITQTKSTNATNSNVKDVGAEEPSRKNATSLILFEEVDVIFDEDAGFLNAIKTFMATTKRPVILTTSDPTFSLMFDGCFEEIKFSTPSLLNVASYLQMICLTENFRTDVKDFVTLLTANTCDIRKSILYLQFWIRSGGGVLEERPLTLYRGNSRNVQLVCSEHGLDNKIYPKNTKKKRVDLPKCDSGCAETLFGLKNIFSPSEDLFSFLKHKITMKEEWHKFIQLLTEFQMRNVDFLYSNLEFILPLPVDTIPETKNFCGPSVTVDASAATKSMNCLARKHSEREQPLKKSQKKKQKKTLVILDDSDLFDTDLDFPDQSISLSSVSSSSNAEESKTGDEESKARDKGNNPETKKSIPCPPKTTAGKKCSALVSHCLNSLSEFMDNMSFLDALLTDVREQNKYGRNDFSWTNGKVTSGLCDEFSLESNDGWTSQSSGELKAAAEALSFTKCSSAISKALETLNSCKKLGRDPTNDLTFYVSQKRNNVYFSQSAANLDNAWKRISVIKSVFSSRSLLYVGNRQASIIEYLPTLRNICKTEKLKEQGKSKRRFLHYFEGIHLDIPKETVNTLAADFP
ELG1 MMS Luc: confirmation of human ELG1 repair inhibitors, MMS stimulated; HEK293T luciferase-tagged ELG1 level, MMS stimulated; shares compounds with ELG1 repair inh; Potency, µM (highest dose often 46.1 µM), without a hit: top-dose activity change, negative = inhibition, actives largely listed as inhibitors; 670 compounds, 53% hits; further: potency means the concentration at half of the fitted maximal effect; on the % scale 0 is the no-effect control and ±100 the full control effect; nearly all actives have a fitted effect of over 60% in size
ELG1 5-FU: confirmation of ELG1 repair inhibitors: viability with 5FU. shares compounds with ELG1 repair inh. cell viability with 5-FU, ELG1-dependent repair. 670 tested, under 10 active. Potency, µM (titrated, usually from 46.1 µM), without a hit: top-dose activity change, negative = viability loss, hits mostly cytotoxic;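 further: ELG1-luc HEK293T cells cotreated with 5-fluorouridine at 10 µM final; potency means the concentration at half of the fitted maximal effect; viability measured 16 h after compound addition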
ELG1 MMS viab: confirmation of ELG1 repair inhibitors: viability with MMS; shares compounds with ELG1 repair inh; Cell viability with MMS, ELG1-dependent DNA repair; Potency, µM (series often up to 46.1 µM), for inactives: at the top dose activity change, negative = viability loss, actives largely listed as cytotoxic; 670 compounds, 33% hits;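 further: ELG1-luc HEK293T cells co-treated with 10 µM MMS; potency means the concentration at half of the fitted maximal effect; viability read 16 h after compound addition; on the % scale 0 is the no-effect control and ±100 the full control effect; nearly all actives have a fitted effect of over 60% in size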
Cell viab unstim: unstimulated viability counter-screen for ELG1 repair hits | AID 624252 | Potency, µM (doses to about 45.9 µM), without a hit: top-dose activity change, negative = loss of viability, most hits filed as cytotoxic | cell viability counter-screen, unstimulated, luminescence | 900 compounds, 8% hits | shares compounds with ELG1 repair inh;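 further: potency means the concentration at half of the fitted maximal effect; compound exposure lasted 16 hours before reading; on the % scale 0 is the no-effect control and ±100 the full control effect; nearly all actives have a fitted effect of over 55% in size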
FLuc biochem: firefly luciferase inhibition counter-screen; shares compounds with ELG1 repair inh; AID 624253; 350 compounds, 10% hits; Potency, µM (top dose mostly 57.5 µM), for the others: at the top dose activity, negative = inhibition, actives largely listed as inhibitors; purified firefly luciferase, luminescence counter-screen; further: potency means the concentration at half of the fitted maximal effect; on the % scale 0 is the no-effect control and ±100 the full control effect
Active calls of the source: *; i = inactive; u = inconclusive; x = no result shown. Unless noted, the call rests on the fitted dose curve; in most records, active means well fitted curve in the direction sought with a large enough effect; inconclusive means small, poorly fitted or top-dose-only effect, or another doubt; inactive means no such curve, though single readings can be large; an effect the other way counts as inactive or inconclusive.

SMILES	Giardia kill	ELG1 repair inh	FUS suppressor	TRPV1 potentiator	TRPV1 agonist	ELG1-Luc inh	ELG1 MMS Luc	ELG1 5-FU	ELG1 MMS viab	Cell viab unstim	others
CCCC(=O)N1CCCC1(C)C(=O)Nc1ccc2nc(C)ccc2c1 (stereo not drawn)	x	x	i	x	x	x	x	x	x	x
O=c1c(-c2ccc(F)cc2)coc2c3c(ccc12)OCCO3	-5.8	u	i	6.2	-2.7	x	x	x	x	u	ELG1 FLuc counter=123.5%;FLuc biochem=u
Cc1cc(C)c2cc(CN(CCN3CCCC3)C(=O)Nc3ccc(F)cc3)c(=O)[nH]c2c1	3.9	u	u	6.3	-4.0	x	x	x	x	x
CCCCSc1nc2ccc(Nc3nc(N4CCOCC4)nc(N4CCOCC4)n3)cc2s1	-5.3	16.4µM*	i	8.0	-4.5	12.6µM*	u	u	-0.1%	-9.9%	ELG1 FLuc counter=4.9%;FLuc biochem=-6.3%
Cn1c(=O)c2[nH]c(CN(Cc3ccccc3)Cc3ccccc3)nc2n(C)c1=O	-21.0	4.11µM*	x	-3.3	-1.1	7.91µM*	u	-9.2%	u	u
Cc1ccc(-c2cc(C(F)F)n3ncc(C(=O)N4CCCc5ccccc54)c3n2)cc1	-12.4	-27.5%	i	-11.3	u	x	x	x	x	x
Cc1ccc(S(=O)(=O)c2cnc(SC(C)C(=O)Nc3ccccc3)[nH]c2=O)cc1 (stereo not drawn)	x	x	i	x	x	x	x	x	x	x
C#Cc1ccc([C@H]2C=C(C(=O)N3CCN(Cc4ccc5c(c4)OCO5)CC3)O[C@@H](OCc3ccc(CO)cc3)C2)cc1	-21.5	1.64µM*	i	23.0	-2.6	5.61µM*	u	u	u	-3.0%	ELG1 FLuc counter=-6.8%;FLuc biochem=-1.3%
CC(=O)c1ccc(-n2c(C)c(C(C)=O)c3cc(O)ccc32)cc1	8.9	2.06µM*	i	16.0	-1.6	u	-0.7%	0.3%	0.8%	3.6%
OCCCNc1ncnc2scc(-c3ccc(Cl)cc3)c12	-3.8	4.61µM*	i	-2.3	14.5	5.6µM*	15.8µM*	-0.5%	5.2%	u
Cc1oc2c(c1C(=O)Nc1ccc(Cl)cc1F)C1=NCCN1C=N2	x	x	i	x	x	x	x	x	x	x
COc1ccc(-c2cc3c(=O)n(CC(=O)Nc4cc(C)ccc4C)ccn3n2)cc1	x	x	i	x	x	x	x	x	x	x
CCc1cccc(NC(=O)CSc2nc(C)cs2)c1	x	x	i	x	x	x	x	x	x	x
Cc1ccc(CONC(=O)c2cccc(C)c2)cc1	13.2	u	i	-17.9	u	x	x	x	x	x
COc1cc2c(C#CCCO)c(-c3ccsc3)oc(=O)c2cc1OC	18.8	u	u	x	x	6.29µM*	7.92µM*	-2.8%	-8.2%	u	ELG1 FLuc counter=5.0%;FLuc biochem=0.8%
C=CC[C@H](CC(=O)NCCO)C(=O)NC[C@@H](OC(=O)[C@@H](CC=C)Cc1ccc(F)cc1)c1ccccc1	20.5	-8.9%	i	x	x	x	x	x	x	x
CCOc1cc(NC(=S)NCC2CCCO2)c(OCC)cc1NC(=O)c1ccccc1C (stereo not drawn)	7.1	-12.3%	i	-7.6	18.7	x	x	x	x	x
COc1ccc(/C=N/NC(=O)c2ccoc2C)cc1CN1CCN(c2ccc(F)cc2)CC1	14.3	2.59µM*	i	10.0	-4.5	2.5µM*	-9.7%	u	-1.4%	u
CC(C)(C)OC(=O)NCc1ccc(NC(=O)c2nc[nH]c2C(=O)NCCCCNC(=O)c2[nH]cnc2C(=O)Nc2ccc(CNC(=O)OC(C)(C)C)cc2)cc1	-23.1	0.92µM*	i	x	x	1.12µM*	1.26µM*	-7.5%	u	u	ELG1 FLuc counter=u;FLuc biochem=1.1%
CC(=C/c1ccccc1)/C=N/n1c(-c2ccncc2)n[nH]c1=S	-23.1	2.31µM*	i	-0.5	-0.7	2.81µM*	u	-1.7%	2.2%	-4.3%
Cn1cccc1C(=O)Nc1ccc(N2CCOCC2)cc1	-3.9	u	i	x	x	x	x	x	x	-13.4%
COC1=C2C[C@@H](C)C[C@H](OC)[C@H](O)[C@@H](C)/C=C(\C)[C@H](OC(N)=O)[C@@H](OC)/C=C\C=C(/C)C(=O)NC(=CC1=O)C2=O	x	x	x	x	x	1.41µM*	1.99µM*	u	14.1µM*	u
Cc1cc(C(=O)NNc2ccc(F)cc2)no1	8.4	2.91µM*	i	u	-0.3	-4.6%	19.0%	-8.1%	-2.2%	0.5%
COc1ccc(OC)c(NC(=O)CN(c2ccc(C)cc2)S(=O)(=O)c2c(C)noc2C)c1	-16.7	u	i	1.1	2.0	x	x	x	x	x
NC(=O)C1(Nc2ccc(-c3ccc(Br)cc3)cc2)CCCC1	-15.0	x	x	x	x	x	x	x	x	x
COc1ccc(S(=O)(=O)NCCc2nnc3ccc(SCC(=O)Nc4nc(C)cs4)nn23)cc1	2.3	0.7%	x	6.4	-1.6	-21.5%	10.3%	6.1%	-6.7%	-4.2%	ELG1 FLuc counter=0.9%;FLuc biochem=-3.3%
COc1ccc(C2c3c(-c4ccccc4O)n[nH]c3C(=O)N2CCc2ccccc2)cc1 (stereo not drawn)	x	x	i	x	x	x	x	x	x	x
CC(=O)N1c2ccc(S(=O)(=O)NCCC(=O)NCc3ccc(N(C)C)cc3)cc2CC1C (stereo not drawn)	7.0	4.61µM*	i	7.6	-1.4	12.5µM*	-16.2%	u	9.5%	4.2%
CC1CCc2nc(N)c(C#N)c(-c3cccnc3)c2C1 (stereo not drawn)	-8.7	1.16µM*	i	0.0	5.0	1.58µM*	14.1µM*	2.9%	22.3µM*	-2.4%
